# Measurements taken from PubChem BioAssay (Tox21).
# Unmarked numbers belong to inactive results. Results filed as inconclusive are left out. Entries that show only a call come without a potency. The source made the active and inactive calls. Unless noted, the call rests on the fitted dose curve; in most records, active means well fitted curve in the direction sought with a large enough effect in the repeat runs; inconclusive means weak or mixed curves; inactive means no such curve, though single readings can be large; an effect the other way counts as inactive or inconclusive.
# Columns and labels:
# [1] = qHTS assay to identify small molecule antagonists of the sonic hedgehog signaling (Shh) pathway (AID 1259369; calls by dose curve; further: nearly all actives have a fitted effect of over 45% in size; further: potency means the concentration at half of the fitted maximal effect)
# In short: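 Luminescence readout: firefly Luc under Gli1 response element in 3T3Gli1-Luc cells (NIH/3T3 clone). Antagonist mode, stimulation by conditioned medium; compound exposure 24hr at 37 C, 5% CO2.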
# [2] = target: Estrogen receptor beta (Homo sapiens) (UniProt Q92731); experiment: qHTS assay to identify small molecule agonists of the estrogen receptor beta (ER-beta) signaling pathway (AID 1259377; active means well fitted activation curve with a large enough effect in the signal ratio in the repeat runs, not every such curve was filed as active; the % refers to the signal ratio)
# In short: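 Read-out: beta-lactamase FRET fluorescence. Cell line: ER-beta-UAS-bla HEK293T in 2% charcoal-stripped FBS. Exposure: 16 hr at 37C. Substrate step: 2 h at room temperature.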
# [3] = qHTS assay to identify small molecule agonists of the androgen receptor (AR) signaling pathway in the presence of an antagonist - cell viability counter screen (AID 1259379);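 further: MDA-kb2 human breast cancer cells carrying an MMTV luciferase reporter; series mostly up to about 92 µM; nearly all actives have a fitted effect of over 25% in size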
# In short: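 Viability counter screen: CellTiter-Fluor fluorescence, measured in the same wells as the luciferase read-out. MDA-kb2 cells, 3,000/well, with nilutamide at 3.0uM final and compounds at 15 concentrations, 16 hr at 37C, 0% CO2.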
# [4] = qHTS assay to identify small molecule agonists of the estrogen receptor beta (ER-beta) signaling pathway - cell viability counter screen (AID 1259380); further: nearly all actives have a fitted effect of over 30% in size
# In short: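 Luminescence read-out (CellTiter-Glo, 30 min, room temp) taken in the same wells as the beta-lactamase reporter assay; ER-beta-UAS-bla HEK293T cells exposed to DMSO-dissolved compounds for 16 hr at 37C in 2% charcoal-stripped FBS medium.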
# [5] = qHTS assay to identify small molecule antagonists of the estrogen receptor beta (ER-beta) signaling pathway - cell viability counter screen (AID 1259382); further: series mostly up to about 92 µM; nearly all actives have a fitted effect of over 55% in size
# In short: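 Luminescent ATP read-out (CellTiter-Glo, 30 min, RT) taken in the same wells as the bla reporter assay. HEK293T ER-beta-UAS-bla cells in 2% charcoal-stripped FBS were exposed to compounds with 1nM E2 for 16 hr at 37C.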
# [6] = qHTS assay to identify small molecule agonists or antagonists of the thyroid stimulating hormone receptor (TSHR) signaling pathway - wild type cell line counter screen (AID 1259384; calls by dose curve)
# In short: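 Wild-type HEK293 cells were plated 18 h at 37 C/5% CO2, pin-dosed with compound plus Ro20-1724 medium, held 30 min at room temperature, then given cAMP-d2 and anti-cAMP-cryptate; fluorescence was read after 1 h. Fifteen concentrations, triplicate.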
# [7] = target: Thyrotropin receptor (Homo sapiens) (UniProt P16473); experiment: qHTS assay to identify small molecule antagonists of the thyroid stimulating hormone receptor (TSHR) signaling pathway (AID 1259385; calls by dose curve; further: nearly all actives have a fitted effect of over 20% in size)
# In short: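 TSHR-HEK293 cells were plated and held 18 h at 37C/5% CO2, then given compound plus Ro20-1724 and stimulated with TSH at 1.5 ng/mL final. After 30 min at room temperature, cAMP was detected with cAMP-d2/anti-cAMP-cryptate (1 h) by fluorescence.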
# [8] = qHTS assay to identify small molecule agonists of the estrogen receptor alpha (ER-alpha) signaling pathway in the presence of an antagonist - cell viability counter screen (AID 1259386);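 further: series mostly up to about 92 µM; cells exposed to compounds for 22 h at 37 °C before the viability read; nearly all actives have a fitted effect of over 30% in size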
# In short: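 Read-out: CellTiter-Fluor fluorescence after 1hr reagent incubation, measured in the same wells as the luciferase readout. VM7Luc4E2 cells were exposed to 15 compound concentrations with 10.0nM ICI-182,780 for 22hr at 37C.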
# [9] = target: Progesterone receptor (Homo sapiens) (UniProt P06401); experiment: qHTS assay to identify small molecule agonists of the progesterone receptor (PR) signaling pathway (AID 1346784; calls by dose curve; further: nearly all actives have a fitted effect of over 30% in size)
# In short: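 Compounds were tested for PR agonism in HEK 293T cells bearing a beta-lactamase gene under UAS control. Treatment lasted 16 hr at 37C; signal came from fluorescence of a FRET substrate.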
# [10] = target: Progesterone receptor (Homo sapiens) (UniProt P06401); experiment: qHTS assay to identify small molecule antagonists of the progesterone receptor (PR) signaling pathway (AID 1346795; active means well fitted inhibition curve with a large enough effect in the signal ratio in the repeat runs, not every such curve was filed as active; the % refers to the signal ratio)
# In short: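 In HEK293T cells bearing the PR-UAS-bla reporter, compound effects on promegestone-driven (1 nM) beta-lactamase expression are assessed after 16 hr using a fluorescent FRET substrate incubated 2 hr at room temperature.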
# [11] = qHTS assay to identify small molecule antagonists of the progesterone receptor (PR) signaling pathway - cell viability counter screen (AID 1346798); further: series mostly up to about 92 µM; nearly all actives have a fitted effect of over 50% in size
# In short: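 Following a 4 hr attachment, PR-UAS-bla HEK293T cells in charcoal-stripped FBS medium were exposed to compounds with R5020 for 16 hr; CellTiter-Glo was added and luminescence read after 30 min at room temperature.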
# [12] = qHTS assay to identify small molecule agonists of the progesterone receptor (PR) signaling pathway - cell viability counter screen (AID 1346799; calls by dose curve; further: nearly all actives have a fitted effect of over 45% in size)
# In short: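 Here, 3,000 PR-UAS-bla HEK293T cells per well were treated with compounds for 16 hr after a 6 hr preincubation at 37C and 5% CO2; cell viability is the CellTiter-Glo luminescence signal.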
# [13] = qHTS assay to identify small molecule agonists of the TGF-beta/Smad signaling pathway - cell viability counter screen (AID 1346829); further: top concentration of the series differs between compounds; nearly all actives have a fitted effect of over 45% in size
# In short: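 HEK 293T SBE-bla line, 5 hr compound exposure at 37 C, multiplexed CellTiter-Glo viability read by luminescence.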
# [14] = qHTS assay to identify small molecule agonists of the TGF-beta/Smad signaling pathway (AID 1346859; active means well fitted activation curve with a large enough effect in the signal ratio in the repeat runs, not every such curve was filed as active; the % refers to the signal ratio; further: series mostly up to about 77 µM)
# In short: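 Each well held 4,000 SBE-bla HEK 293T cells incubated overnight before compound addition; 5 hr later the cleavable FRET substrate went on for 2 hr at room temperature, and fluorescence was read at two emissions.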
# [15] = target: Thyrotropin-releasing hormone receptor (Homo sapiens) (UniProt P34981); experiment: qHTS assay to identify small molecule antagonists of the thyrotropin-releasing hormone receptor (TRHR) signaling pathway (AID 1346877; active means well fitted inhibition curve with a large enough effect in the repeat runs, not every such curve was filed as active; further: series mostly up to about 51 µM)
# In short: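 HEK293/TRHR cells, 18 h, 37 °C; Ca2+ dye 2 h; cpd 5 min RT; TRH 1 nM final; fluorescence read 3 min, 1 s intervals; 15 concs, triplicate.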
# [16] = target: Thyrotropin-releasing hormone receptor (Homo sapiens) (UniProt P34981); experiment: qHTS assay to identify small molecule agonists of the thyrotropin-releasing hormone receptor (TRHR) signaling pathway (AID 1346891; calls by dose curve; further: series mostly up to about 58 µM)
# In short: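 Screening of agonists relied on calcium signalling in HEK293 cells expressing human TRHR: dye loading 2 h at 37 °C preceded compound addition and a 3-min fluorescence time course.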
# [17] = target: Estrogen receptor beta (Homo sapiens) (UniProt Q92731); experiment: qHTS assay to identify small molecule antagonists of the estrogen receptor beta (ER-beta) signaling pathway (AID 1259378; active means well fitted inhibition curve with a large enough effect in the signal ratio in the repeat runs, not every such curve was filed as active; the % refers to the signal ratio; further: potency means the concentration at half of the fitted maximal effect)
# In short: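 ER-beta-UAS-bla HEK293T (GripTite) cells in 2% charcoal-stripped FBS medium were preincubated 6 hr at 37C, dosed with compound, then stimulated with 1 nM E2 (final) for 16 hr; beta-lactamase reporter read by B/G FRET fluorescence after 2 hr substrate loading.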
# [18] = target: Estrogen receptor (Homo sapiens) (UniProt P03372); experiment: qHTS assay to identify small molecule agonists of the estrogen receptor alpha (ER-alpha) signaling pathway in the presence of an antagonist (AID 1259383; calls by dose curve; further: top concentration of the series differs between compounds; nearly all actives have a fitted effect of over 15% in size)
# In short: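 Luciferase luminescence (ONE-Glo, 30min at room temperature) measured in VM7Luc4E2 cells after 22hr compound exposure at 15 concentrations, with 10.0nM ICI-182,780 final present; cells express endogenous ER-alpha and carry four EREs upstream of luciferase.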
# [19] = qHTS assay to identify small molecule antagonists of the TGF-beta/Smad signaling pathway - cell viability counter screen (AID 1346824); further: nearly all actives have a fitted effect of over 50% in size
# In short: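 SBE-bla HEK 293T cells were plated overnight at 37 C, then given compounds in DMSO plus TGF-beta1 (added as 0.25 ng/mL solution) for 5 hr. After the bla read, CellTiter-Glo was added to the same wells and luminescence read after 30 min at room temperature.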
# Sequence of Estrogen receptor beta (Homo sapiens) (Q92731 whole entry, looked up): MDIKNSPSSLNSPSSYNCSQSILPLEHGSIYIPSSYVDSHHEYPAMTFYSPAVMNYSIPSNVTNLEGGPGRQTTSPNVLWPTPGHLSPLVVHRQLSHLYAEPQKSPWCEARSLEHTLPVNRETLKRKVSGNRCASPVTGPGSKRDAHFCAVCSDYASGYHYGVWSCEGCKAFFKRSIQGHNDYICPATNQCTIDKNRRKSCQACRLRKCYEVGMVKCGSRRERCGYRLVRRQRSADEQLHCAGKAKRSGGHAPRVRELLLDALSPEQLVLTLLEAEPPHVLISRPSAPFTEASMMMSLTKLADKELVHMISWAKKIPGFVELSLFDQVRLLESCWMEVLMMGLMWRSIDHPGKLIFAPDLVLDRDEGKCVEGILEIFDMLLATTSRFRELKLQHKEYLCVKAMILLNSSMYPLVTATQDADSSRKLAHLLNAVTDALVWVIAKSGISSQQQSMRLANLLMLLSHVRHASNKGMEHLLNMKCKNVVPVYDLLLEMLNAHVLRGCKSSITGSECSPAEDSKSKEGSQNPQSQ
# Sequence of Thyrotropin receptor (Homo sapiens) (P16473 whole entry, looked up): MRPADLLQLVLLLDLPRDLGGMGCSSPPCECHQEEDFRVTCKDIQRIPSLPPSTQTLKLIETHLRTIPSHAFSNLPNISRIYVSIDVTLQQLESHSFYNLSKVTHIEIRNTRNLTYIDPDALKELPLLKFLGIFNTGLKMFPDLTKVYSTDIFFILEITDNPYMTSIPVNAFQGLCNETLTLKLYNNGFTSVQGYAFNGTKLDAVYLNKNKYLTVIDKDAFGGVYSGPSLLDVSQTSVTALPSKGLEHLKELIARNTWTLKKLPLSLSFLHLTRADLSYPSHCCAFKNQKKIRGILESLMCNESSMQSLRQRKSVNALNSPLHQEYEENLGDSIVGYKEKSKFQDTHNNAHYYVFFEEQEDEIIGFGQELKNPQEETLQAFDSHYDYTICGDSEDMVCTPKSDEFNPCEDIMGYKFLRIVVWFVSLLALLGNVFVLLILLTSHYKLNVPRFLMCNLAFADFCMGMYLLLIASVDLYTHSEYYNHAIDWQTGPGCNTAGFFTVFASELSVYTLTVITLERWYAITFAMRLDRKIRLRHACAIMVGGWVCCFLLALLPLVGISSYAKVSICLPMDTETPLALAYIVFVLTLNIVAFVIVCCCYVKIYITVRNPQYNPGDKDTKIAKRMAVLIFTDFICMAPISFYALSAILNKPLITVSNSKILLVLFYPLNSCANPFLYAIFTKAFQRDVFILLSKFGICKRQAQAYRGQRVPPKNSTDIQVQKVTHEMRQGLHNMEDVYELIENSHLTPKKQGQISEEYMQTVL
# Sequence of Progesterone receptor (Homo sapiens) (P06401 whole entry, looked up): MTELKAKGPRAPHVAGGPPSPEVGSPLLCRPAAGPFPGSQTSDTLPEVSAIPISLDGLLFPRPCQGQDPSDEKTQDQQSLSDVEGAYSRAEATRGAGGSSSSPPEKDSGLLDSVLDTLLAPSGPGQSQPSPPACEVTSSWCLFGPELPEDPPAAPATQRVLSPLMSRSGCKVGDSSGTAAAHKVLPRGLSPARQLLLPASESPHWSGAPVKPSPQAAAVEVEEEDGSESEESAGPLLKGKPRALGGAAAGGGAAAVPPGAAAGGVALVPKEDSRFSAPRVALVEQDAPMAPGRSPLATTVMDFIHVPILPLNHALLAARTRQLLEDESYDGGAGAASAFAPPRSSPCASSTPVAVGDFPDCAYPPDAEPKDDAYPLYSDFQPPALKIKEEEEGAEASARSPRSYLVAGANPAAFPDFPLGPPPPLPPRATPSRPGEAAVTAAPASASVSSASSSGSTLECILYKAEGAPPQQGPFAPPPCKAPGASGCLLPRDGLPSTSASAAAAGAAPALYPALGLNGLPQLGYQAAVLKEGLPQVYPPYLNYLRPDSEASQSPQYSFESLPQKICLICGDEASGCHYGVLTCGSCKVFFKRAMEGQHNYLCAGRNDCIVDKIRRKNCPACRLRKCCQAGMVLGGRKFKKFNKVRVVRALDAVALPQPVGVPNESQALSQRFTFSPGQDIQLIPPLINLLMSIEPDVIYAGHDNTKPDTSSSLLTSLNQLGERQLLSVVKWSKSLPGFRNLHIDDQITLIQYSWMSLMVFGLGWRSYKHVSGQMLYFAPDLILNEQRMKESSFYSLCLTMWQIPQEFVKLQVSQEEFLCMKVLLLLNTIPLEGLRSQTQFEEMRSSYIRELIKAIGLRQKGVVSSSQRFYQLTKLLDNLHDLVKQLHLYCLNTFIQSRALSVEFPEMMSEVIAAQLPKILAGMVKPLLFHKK
# Sequence of Thyrotropin-releasing hormone receptor (Homo sapiens) (P34981 whole entry, looked up): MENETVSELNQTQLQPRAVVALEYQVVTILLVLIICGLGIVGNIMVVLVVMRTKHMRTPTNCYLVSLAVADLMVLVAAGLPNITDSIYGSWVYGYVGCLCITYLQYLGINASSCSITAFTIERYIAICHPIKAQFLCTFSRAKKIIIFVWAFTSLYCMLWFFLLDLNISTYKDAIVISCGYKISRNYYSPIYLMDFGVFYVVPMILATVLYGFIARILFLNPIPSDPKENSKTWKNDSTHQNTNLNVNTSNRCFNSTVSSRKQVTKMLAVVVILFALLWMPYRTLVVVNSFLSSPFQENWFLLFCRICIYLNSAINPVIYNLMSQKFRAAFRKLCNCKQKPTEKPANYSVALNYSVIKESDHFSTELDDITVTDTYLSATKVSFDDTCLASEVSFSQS
# Sequence of Estrogen receptor (Homo sapiens) (P03372 whole entry, looked up): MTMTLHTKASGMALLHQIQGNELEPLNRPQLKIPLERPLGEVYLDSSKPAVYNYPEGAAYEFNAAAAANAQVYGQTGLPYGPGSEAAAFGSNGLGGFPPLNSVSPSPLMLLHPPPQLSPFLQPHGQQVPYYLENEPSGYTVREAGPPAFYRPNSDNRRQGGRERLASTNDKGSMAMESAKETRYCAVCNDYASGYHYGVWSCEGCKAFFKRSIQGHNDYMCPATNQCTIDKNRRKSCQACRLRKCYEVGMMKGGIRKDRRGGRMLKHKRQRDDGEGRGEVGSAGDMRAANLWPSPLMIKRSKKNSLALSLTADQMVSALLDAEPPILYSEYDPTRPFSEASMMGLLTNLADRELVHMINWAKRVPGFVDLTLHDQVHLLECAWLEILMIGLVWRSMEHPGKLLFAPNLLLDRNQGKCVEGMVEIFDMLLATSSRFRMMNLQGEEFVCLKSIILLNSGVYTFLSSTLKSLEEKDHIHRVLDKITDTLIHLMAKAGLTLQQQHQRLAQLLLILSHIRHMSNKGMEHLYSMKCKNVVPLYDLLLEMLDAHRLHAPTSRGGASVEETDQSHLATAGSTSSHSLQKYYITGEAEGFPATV
SMILES,Potency [1],outcome [2],Potency [3],Potency [4],Potency [5],outcome [6],Potency [7],outcome [8],Potency [9],Potency [10],Potency [11],Potency [12],outcome [13],outcome [14],outcome [15],outcome [16],Potency [17],Potency [18],outcome [19]
CCC(C)OC(=O)N1CCCCC1CCO (centres undefined),inactive,inactive,inactive,inactive,inactive,inactive,inactive,inactive,inactive,inactive,inactive,inactive,inactive,inactive,inactive,inactive,–,–,–
O=C(O)CCNC(=O)c1ccc(N=Nc2ccc(O)c(C(=O)O)c2)cc1,inactive,inactive,–,inactive,inactive,inactive,inactive,–,inactive,inactive,inactive,–,inactive,inactive,inactive,inactive,inactive,inactive,inactive
CC(O)CN(CCCN(C)C)CCCN(C)C (centres undefined),inactive,inactive,inactive,inactive,inactive,–,–,inactive,inactive,inactive,inactive,inactive,inactive,inactive,inactive,inactive,inactive,–,–
c1cc(CN2CCCCC2)cc(OCCCNc2nc3ccccc3s2)c1,4.73 µM (active),inactive,–,–,inactive,inactive,–,–,inactive,–,inactive,–,inactive,inactive,–,–,23.7 µM (active),inactive,inactive
Nc1cc(C(Cl)=C(Cl)Cl)c(S(N)(=O)=O)cc1S(N)(=O)=O,inactive,inactive,inactive,–,inactive,inactive,–,inactive,inactive,inactive,inactive,inactive,inactive,inactive,inactive,inactive,–,inactive,inactive
CN(C)C(=O)Nc1ccccc1,inactive,inactive,inactive,inactive,inactive,inactive,inactive,inactive,inactive,inactive,inactive,inactive,inactive,inactive,inactive,inactive,inactive,–,inactive
CCCC=O,inactive,inactive,inactive,inactive,inactive,inactive,inactive,inactive,inactive,inactive,inactive,inactive,inactive,inactive,–,–,inactive,–,–
CCC(=O)Nc1cccc(N)c1,inactive,inactive,inactive,inactive,inactive,inactive,–,inactive,inactive,inactive,inactive,inactive,inactive,inactive,inactive,inactive,inactive,–,inactive
